High-throughput results: PubChem, several laboratories
Compounds with a hit are over-represented: about 0.5% of the library has one in this group of screens.
Keap1 Nrf2 FP: Keap1-Nrf2 protein-protein interaction inhibitors, primary screen, biochemical, fluorescence polarization, single point; Kelch-like ECH-associated protein 1 (Homo sapiens), Q14145; Keap1 Kelch-Nrf2 peptide fluorescence polarization, 1536-well; inhibition, % at 9.4 µM; 340,000 compounds, 0.15% hits; in the data active = inhibition above about 12%;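 note: human Keap1 Kelch domain with fluorescein labeled Nrf2 9mer peptide probe; higher means more block of Keap1 binding to Nrf2 peptide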
Target sequence (Q14145 whole entry, looked up, the tested form may be a part): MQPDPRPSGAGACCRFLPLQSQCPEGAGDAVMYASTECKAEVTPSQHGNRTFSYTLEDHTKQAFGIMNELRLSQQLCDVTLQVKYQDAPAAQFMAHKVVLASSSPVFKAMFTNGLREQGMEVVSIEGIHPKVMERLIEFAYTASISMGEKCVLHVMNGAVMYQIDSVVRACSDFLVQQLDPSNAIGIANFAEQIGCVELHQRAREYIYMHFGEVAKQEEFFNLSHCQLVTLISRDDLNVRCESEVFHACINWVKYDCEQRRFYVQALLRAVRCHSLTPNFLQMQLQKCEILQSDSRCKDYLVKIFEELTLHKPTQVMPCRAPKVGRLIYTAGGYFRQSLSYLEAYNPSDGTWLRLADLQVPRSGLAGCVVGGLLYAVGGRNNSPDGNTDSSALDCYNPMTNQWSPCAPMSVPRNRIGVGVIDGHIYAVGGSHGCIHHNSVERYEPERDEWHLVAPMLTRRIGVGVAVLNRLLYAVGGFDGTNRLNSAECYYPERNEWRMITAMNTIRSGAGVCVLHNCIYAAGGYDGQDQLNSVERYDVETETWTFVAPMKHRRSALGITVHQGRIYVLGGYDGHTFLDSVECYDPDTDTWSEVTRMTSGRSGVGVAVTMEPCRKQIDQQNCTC
Cardiac RTF inh: cardiac RTF calcium sensitivity inhibitors, primary screen, biochemical, IANBD-TnC fluorescence, EC70 calcium | Troponin I, cardiac muscle (Homo sapiens) + Troponin T, cardiac muscle (Homo sapiens) + … | IANBD-labeled cardiac RTF, Ca2+ fluorescence | inhibition, % at 7.15 µM | 340,000 compounds, 0.12% hits;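 active = inhibition above the mean inhibition of all tested compounds plus 3 SD, cut at about 17% in these data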;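 note: assay run at fixed EC70 calcium of 1.6 mM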
LANA DNA inh: inhibitors of KSHV C-LANA binding to DNA, primary screen, biochemical, fluorescence polarization, FAM-LBS DNA, MBP-C-LANA, single point | Kaposi's sarcoma herpesvirus LANA C-terminal domain (residues 932-1162) DNA binding | inhibition, % at 9 µM | 340,000 compounds, 0.078% hits | AID 504423, 2011;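 active = highest replicate inhibition at or above 60% at 9 µM, even if other replicates fall short; inactive = all replicates below 60% inhibition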
cardiac RTF act: cardiac RTF calcium sensitivity activators, primary screen, biochemical, IANBD-TnC fluorescence, EC20 calcium. Troponin I, cardiac muscle (Homo sapiens) + Troponin T, cardiac muscle (Homo sapiens) + …. AID 493008, 2010. 340,000 compounds, 0.24% hits. activation, % at 7.2 µM. IANBD-labeled TnC RTF fluorescence at EC20 calcium; 0% EC20 calcium, 100% full calcium;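 active = activation above the mean over all tested compounds plus 3 SD, cut at about 30% in these data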;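 note: rise in fluorescence read as greater calcium sensitivity of cardiac thin filaments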
Keap1 TSA: Keap1 Kelch domain binders by thermal stabilisation, dose response, biophysical, thermal shift, RT-PCR instrument, cherry-pick | shares compounds with Keap1 Nrf2 FP | delta Tm; stronger effect = higher value | max delta Tm, degrees C | 400 compounds, 8% hits | AID 651823, 2012; in the data active = max delta Tm above about 0.48 degrees C
Sypro dye melt: Sypro Orange dye melt without protein, dose response, artefact control for Keap1-Nrf2 interaction inhibitor project, biochemical, thermal shift counterscreen, cherry-pick | Sypro Orange dye-only thermal melt, no protein, delta Tm; top dose 26 µM | 140 tested, under 10 active | delta Tm, degrees C (test concentration not listed) | shares compounds with Keap1 Nrf2 FP;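 active = at highest dose tested, delta Tm positive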
Hits are given with their value; - = inactive; . = not tested or not shown; + = active, no number.

SMILES	Keap1 Nrf2 FP	Cardiac RTF inh	LANA DNA inh	cardiac RTF act	Keap1 TSA	others
O=C(Nc1ccc(N2CCOCC2)c(Cl)c1)c1ccc(F)cc1	-	-	-	-	.
Cc1cc(C=C2C(=O)c3ccccc3C2=O)c(C)n1-c1ccc(C(=O)O)cc1	-	-	-	-	.
Cc1c(N)cc(N)cc1C(=O)O	14.9	-	-	-	-
CC1=CC(C)C(C(=O)O)C(C(=O)N2CCN(C)CC2)C1 (stereo unspecified)	-	-	-	-	.
Cc1cccn2c(=O)c3cc(C#N)c(=NC(=O)c4ccccc4)n(Cc4ccco4)c3nc12	-	-	-	-	.
CCC(C)(C)n1nnnc1C(c1cc2ccc(OC)cc2[nH]c1=O)N1CCc2ccccc2C1 (stereo unspecified)	9.6	-	-	-	-	Sypro dye melt=-
O=C(COC(=O)c1cccnc1Cl)Nc1ccc(N2CCCCC2)cc1	43.2	-	.	-	-	Sypro dye melt=-
Cc1cc(OC(=O)c2ccc(Cl)cc2Cl)c([N+](=O)[O-])c(=O)[nH]1	-	-	-	-	.
CCCC1C2CN(C(C)C)CC=C2C(C#N)=C(N)C1(C#N)C#N (stereo unspecified)	20	-	-	52	-	Sypro dye melt=-
CSc1nsc2nc(=O)c(/C=C3\C=Nc4ccccc43)c(N)n12	14	-	-	-	0.74
CN1CC=C2C(C#N)=C(N)C(C#N)(C#N)C(c3ccsc3)C2C1 (stereo unspecified)	17	-	-	-	-
O=c1c(-c2cc3ccccc3o2)[n+]([O-])c2ccccc2n1OCc1ccccn1	36	-	-	-	-	Sypro dye melt=-
COc1ccc(-c2cn(CCO)c(-c3ccc(Cl)nc3)n2)cc1	-	-	-	-	.
CC(=O)C1C(c2ccc(F)cc2)c2c(noc2C)CC1(C)O (stereo unspecified)	50.4	.	-	.	-
CC[n+]1ccccc1/C=C1\Sc2ccc(C)cc2N1C	-	-	-	-	.
O=C(c1ccc(O)cc1)c1ccc(O)cc1O	-	-	-	-	.
Cc1sc2ccccc2[n+]1CC(=O)O	-	-	-	-	.
CC1=Nc2ccccc2/C1=C\c1nc(-c2ccccc2)oc1O	-	-	-	-	.
Nc1cc2c3c(cccc3c1)C(=O)N(CCN1CCCC1)C2=O	-	-	-	-	.
O=C1c2cccc3c(N4CCCCC4)ccc(c23)C(=O)N1c1cccc(O)c1	27	-	-	59	-	Sypro dye melt=-
O=C(c1ccccc1)c1ccc(O)cc1O	59.4	-	103.3	156.6	-
O=C(CSc1nnc(-c2ccc(F)cc2)n1-c1ccccc1)NCCN1C(=O)CSC1=O	-	-	-	-	.
CCN1CCCC1CNC1=NCCCCC1 (stereo unspecified)	-	-	-	-	.
Clc1ccc(-c2noc(CN3CCOCC3)n2)cc1	68	.	.	.	-	Sypro dye melt=-
CC(C)Cn1c(N)c(C(=O)CSc2nnc(-c3ccco3)n2C)c(=O)n(C)c1=O	68	-	.	-	-
SMILES	Keap1 Nrf2 FP	Cardiac RTF inh	LANA DNA inh	cardiac RTF act	Keap1 TSA	others
CN(C)c1ccc(N=C/C=C2\N(C)c3ccccc3C2(C)C)cc1	-	-	-	-	.
O=C1C=CC(=O)c2c(O)c(N3CCN(CCO)CC3)c(Cl)c(O)c21	38.5	-	-	-	-	Sypro dye melt=-
O=C(CC(=O)c1cccs1)c1ccncc1	-	-	-	-	.
Cc1n[nH]c(C)c1N1C(=O)c2cccc3c(N4CCCCCC4)ccc(c23)C1=O	16	-	-	317	-
COc1ccc(NS(=O)(=O)c2ccc(F)c(Cl)c2)cn1	21	-	-	-	-
CCN(CC)c1ccc(/C=N/NC(=O)c2c(Cl)cnn2C)c(O)c1	21.7	-	-	-	-
O=C(C1CCN(S(=O)(=O)c2cccc3cccnc23)CC1)N1CCCCC1	-	-	-	-	.
COc1ccccc1N(C)S(=O)(=O)c1ccc(C(=O)NCc2ccccc2CN2CCCC2)cc1	47	-	-	-	-
O=C(Cc1ccc(S(=O)(=O)N2CCCC2)s1)Nc1nc2c(s1)CCCC2	13	-	-	-	-	Sypro dye melt=-
CC(C)C1OC2(C)OC(=N)C1(C#N)C(C#N)(C#N)C2c1ccccc1 (stereo unspecified)	21.1	-	94.1	-	-	Sypro dye melt=-
CN(C)CCNC(=O)c1c(NC(=O)c2ccccc2)sc2c1CCCC2	16.8	-	.	-	-
CC(C)(C)c1cc[n+](-c2[nH]c(=O)sc2/C=N/NC([S-])=Nc2ccccc2)cc1	30.9	-	-	80.8	-	Sypro dye melt=-
O=[N+]([O-])c1ccc(S(=O)(=O)c2ccccc2)nc1	13.5	-	-	-	-
CCc1ccc[n+](-c2[nH]c(=O)sc2/C=N/N=C(\[O-])c2ccncc2)c1	-	-	-	-	.
CN(C)S(=O)(=O)N1C(=O)c2ccccc2C1=O	-	-	-	-	.
N#Cc1cn(Cc2ccco2)c(=O)[nH]c1=O	-	-	-	-	.
CCN1CC=C2C(C1)C(c1ccc(Cl)s1)C(C#N)=C(N)C2(C#N)C#N (stereo unspecified)	21	-	-	30	-
CCOc1ccccc1C(=O)OCC(=O)Nc1ccc(N2CCCCC2)cc1	-	-	-	-	.
CCCCCCC(=O)O	-	-	-	-	.
CCc1ccc(C2C(C#N)=C(N)SC(N)=C2C#N)s1	-	-	-	-	.
CC(C)S(=O)(=O)c1nsc2nc(=O)c(/C=C3\C=Nc4ccccc43)c(N)n12	-	-	-	-	.
OC(Cc1ccncc1)(c1ccccc1)c1ccccc1	28	-	-	-	-
Cc1sc2ccccc2[n+]1CC(=O)c1ccccc1	22.1	-	-	-	-
O=C(O)c1ccc(S(=O)(=O)NCC2CCCO2)cc1 (stereo unspecified)	-	-	-	-	.
CC1CCC(NC(=O)CCCn2sc3ccccc3c2=O)CC1 (stereo unspecified)	-	-	-	-	.
O=C(C1CCN(Cc2nc(-c3ccc(Cl)cc3)no2)CC1)N1CCOCC1	-	-	-	-	.
CC1(C)CC(=O)C2=C(C1)OC(N)=C(C#N)C2c1cc2c(cc1[N+](=O)[O-])OCO2 (stereo unspecified)	15	-	-	-	-	Sypro dye melt=-
Cc1cc2nc3c(=O)[nH]c(=O)[nH]c3nc2c([N+](=O)[O-])c1N	89.1	-	109.2	139.5	-	Sypro dye melt=-
C/C(=N\NC(=O)c1c(Cl)cnn1C)c1ccc(NC(=O)c2ccc(Br)o2)cc1	-	-	-	-	.
